In PubChem BioAssay AID1159580 (chemical genetic matrix, 2015):
Out of some 5,500 compounds screened, about 2,000 (36%) were called active. About 18% were inconclusive and are not listed. Cut-off read from the data, not from the text of the source: active = normalized growth mostly below about 0.91 (no sharp cut-off); inconclusive = no clear call, values can overlap the other calls; inactive = mostly above about 0.92. Some of the results follow.

Experiment: chemical genetic growth profiling, strain panel (AID 1159580);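 note: tested at 20 µM; growth read once vehicle control cultures reached saturation at 30 °C; 1 = growth at the plate median or of vehicle wells; lower values mean less growth of the strain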
Conditions: growth OD

Measured: normalized growth

CC1CCc2cc(F)cc3c(=O)c(C(=O)O)cn1c23 (configuration not stated)
inactive: S. cerevisiae deletion strains, locus YJR075W, strain HOC1, stronger effect = lower value 0.967 | S. cerevisiae deletion strains, locus YKL009W, strain mrt4, stronger effect = lower value 0.957 | S. cerevisiae deletion strains, locus YKL068W, stronger effect = lower value 0.985 | S. cerevisiae deletion strains, locus YKL085W, strain MDH1 (second series), stronger effect = lower value 0.974 | S. cerevisiae deletion strains, locus YKL085W, strain MDH1, stronger effect = lower value 0.974 | S. cerevisiae deletion strains, locus YKL160W, strain elf1, stronger effect = lower value 0.971 | S. cerevisiae deletion strains, locus YKL190W, strain CNB1, stronger effect = lower value 0.991 | S. cerevisiae deletion strains, locus YKR001C, strain vps1, stronger effect = lower value 0.998 | S. cerevisiae deletion strains, locus YKR026C, strain gcn3, stronger effect = lower value 0.989 | S. cerevisiae deletion strains, locus YKR091W, strain srl3, stronger effect = lower value 0.994 | S. cerevisiae deletion strains, locus YLL001W, strain dnm1, stronger effect = lower value 0.966 | S. cerevisiae deletion strains, locus YLL026W, stronger effect = lower value 0.995 | S. cerevisiae deletion strains, locus YLL041C, strain sdh2, stronger effect = lower value 0.989 | S. cerevisiae deletion strains, locus YLR027C, strain aat2, stronger effect = lower value 0.988 | S. cerevisiae deletion strains, locus YLR039C, strain RIC1, stronger effect = lower value 0.892 | S. cerevisiae deletion strains, locus YLR058C, strain SHM2, stronger effect = lower value 0.983 | S. cerevisiae deletion strains, locus YLR102C, strain apc9, stronger effect = lower value 0.982 | S. cerevisiae deletion strains, locus YLR113W, strain HOG1, stronger effect = lower value 0.955 | S. cerevisiae deletion strains, locus YLR221C, strain rsa3, stronger effect = lower value 0.973 | S. cerevisiae deletion strains, locus YLR258W, strain gsy2, stronger effect = lower value 0.982 | S. cerevisiae deletion strains, locus YLR262C, strain YPT6 (second series), stronger effect = lower value 0.952 | S. cerevisiae deletion strains, locus YLR262C, strain YPT6, stronger effect = lower value 0.867 | S. cerevisiae deletion strains, locus YLR268W, strain sec22, stronger effect = lower value 0.894 | S. cerevisiae deletion strains, locus YLR320W, strain mms22, stronger effect = lower value 0.972 | S. cerevisiae deletion strains, locus YLR330W, strain CHS5, stronger effect = lower value 1.01 | S. cerevisiae deletion strains, locus YLR342W, strain FKS1 (second series), stronger effect = lower value 0.978 | S. cerevisiae deletion strains, locus YLR342W, strain FKS1, stronger effect = lower value 0.978 | S. cerevisiae deletion strains, locus YLR357W, strain rsc2, stronger effect = lower value 0.923 | S. cerevisiae deletion strains, locus YLR370C, strain arc18, stronger effect = lower value 0.991 | S. cerevisiae deletion strains, locus YLR371W, strain rom2, stronger effect = lower value 0.965 | S. cerevisiae deletion strains, locus YLR384C, strain iki3, stronger effect = lower value 0.985 | S. cerevisiae deletion strains, locus YLR418C, strain cdc73, stronger effect = lower value 0.96 | S. cerevisiae deletion strains, locus YML016C, strain PPZ1, stronger effect = lower value 0.986 | S. cerevisiae deletion strains, locus YML032C, strain rad52, stronger effect = lower value 0.95 | S. cerevisiae deletion strains, locus YML120C, strain ndi1, stronger effect = lower value 0.975 | S. cerevisiae deletion strains, locus YML124C, strain tub3, stronger effect = lower value 0.994 | S. cerevisiae deletion strains, locus YMR058W, strain fet3, stronger effect = lower value 0.998 | S. cerevisiae deletion strains, locus YMR078C, strain ctf18, stronger effect = lower value 0.961 | S. cerevisiae deletion strains, locus YMR125W, strain sto1, stronger effect = lower value 0.978 | S. cerevisiae deletion strains, locus YMR129W, stronger effect = lower value 0.992 | S. cerevisiae deletion strains, locus YMR205C, strain PFK2, stronger effect = lower value 0.968 | S. cerevisiae deletion strains, locus YMR223W, strain ubp8, stronger effect = lower value 0.992 | S. cerevisiae deletion strains, locus YMR231W, strain pep5, stronger effect = lower value 0.991 | S. cerevisiae deletion strains, locus YMR263W, strain SAP30, stronger effect = lower value 0.964 | S. cerevisiae deletion strains, locus YMR307W, strain GAS1, stronger effect = lower value 1.02 | S. cerevisiae deletion strains, locus YNL067W, strain RPL9B, stronger effect = lower value 0.962 | S. cerevisiae deletion strains, locus YNL071W, strain lat1, stronger effect = lower value 0.998 | S. cerevisiae deletion strains, locus YNL128W, strain TEP1, stronger effect = lower value 0.976 | S. cerevisiae deletion strains, locus YNL153C, strain GIM3, stronger effect = lower value 0.972 | S. cerevisiae deletion strains, locus YNL183C, strain NPR1, stronger effect = lower value 0.904 | S. cerevisiae deletion strains, locus YNL209W, strain ssb2, stronger effect = lower value 0.996 | S. cerevisiae deletion strains, locus YNL233W, strain BNI4, stronger effect = lower value 0.968 | S. cerevisiae deletion strains, locus YNL248C, strain rpa49, stronger effect = lower value 0.971 | S. cerevisiae deletion strains, locus YNL250W, strain rad50, stronger effect = lower value 0.973 | S. cerevisiae deletion strains, locus YNL271C, strain bni1, stronger effect = lower value 0.962 | S. cerevisiae deletion strains, locus YNL298W, strain CLA4, stronger effect = lower value 0.957 | S. cerevisiae deletion strains, locus YNL307C, strain MCK1, stronger effect = lower value 0.983 | S. cerevisiae deletion strains, locus YNL322C, strain KRE1 (second series), stronger effect = lower value 0.995 | S. cerevisiae deletion strains, locus YNL322C, strain KRE1, stronger effect = lower value 0.986 | S. cerevisiae deletion strains, locus YNR049C, strain mso1, stronger effect = lower value 0.987 | S. cerevisiae deletion strains, locus YNR052C, strain pop2, stronger effect = lower value 0.96 | S. cerevisiae deletion strains, locus YOL006C, strain TOP1, stronger effect = lower value 0.947 | S. cerevisiae deletion strains, locus YOL012C, strain htz1 0.784 | S. cerevisiae deletion strains, locus YOL147C, strain pex11, stronger effect = lower value 0.973 | S. cerevisiae deletion strains, locus YOR001W, strain rrp6, stronger effect = lower value 0.968 | S. cerevisiae deletion strains, locus YOR061W, strain CKA2, stronger effect = lower value 0.984 | S. cerevisiae deletion strains, locus YOR069W, strain VPS5, stronger effect = lower value 0.977 | S. cerevisiae deletion strains, locus YOR070C, strain gyp1, stronger effect = lower value 0.99 | S. cerevisiae deletion strains, locus YOR080W, strain dia2, stronger effect = lower value 0.992 | S. cerevisiae deletion strains, locus YOR083W, strain WHI5, stronger effect = lower value 0.969 | S. cerevisiae deletion strains, locus YOR106W, strain vam3, stronger effect = lower value 0.947 | S. cerevisiae deletion strains, locus YOR136W, strain idh2, stronger effect = lower value 0.98 | S. cerevisiae deletion strains, locus YOR144C, strain elg1, stronger effect = lower value 0.975 | S. cerevisiae deletion strains, locus YOR184W, strain ser1, stronger effect = lower value 0.959 | S. cerevisiae deletion strains, locus YOR231W, strain MKK1, stronger effect = lower value 0.982 | S. cerevisiae deletion strains, locus YOR265W, strain rbl2, stronger effect = lower value 0.982 | S. cerevisiae deletion strains, locus YOR270C, strain vph1, stronger effect = lower value 0.959 | S. cerevisiae deletion strains, locus YOR290C, strain snf2, stronger effect = lower value 0.955 | S. cerevisiae deletion strains, locus YOR316C, strain cot1, stronger effect = lower value 0.97 | S. cerevisiae deletion strains, locus YPL051W, strain arl3, stronger effect = lower value 0.984 | S. cerevisiae deletion strains, locus YPL055C, strain LGE1, stronger effect = lower value 0.985 | S. cerevisiae deletion strains, locus YPL078C, strain atp4, stronger effect = lower value 0.976 | S. cerevisiae deletion strains, locus YPL106C, strain sse1, stronger effect = lower value 0.963 | S. cerevisiae deletion strains, locus YPL240C, strain hsp82, stronger effect = lower value 0.974 | S. cerevisiae deletion strains, locus YPL241C, strain CIN2, stronger effect = lower value 0.997 | S. cerevisiae deletion strains, locus YPL256C, strain CLN2, stronger effect = lower value 0.974 | S. cerevisiae deletion strains, locus YPR119W, strain clb2, stronger effect = lower value 0.973 | S. cerevisiae deletion strains, locus YPR141C, strain kar3, stronger effect = lower value 0.961 | S. cerevisiae deletion strains, locus YPR163C, strain tif3, stronger effect = lower value 0.974 | S. cerevisiae deletion strains, locus YPR167C, strain met16, stronger effect = lower value 0.97 | S. cerevisiae deletion strains, strain wtn01, stronger effect = lower value 0.95 | S. cerevisiae strains, strain wild type, stronger effect = lower value 0.987
